Assay outcomes: PubChem BioAssay, National Center for Advancing Translational Sciences (NCATS)
Sfp inh: blocks B. subtilis Sfp PPTase activity | Q9F4F7 | Biochemical Sfp PPTase activity, qHTS | Potency, µM, for inactives: largest response in the series, negative = inhibition, actives largely listed as inhibitors | hit rate 3.5% among 310,000 | AID 1490;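 also: the enzyme is Sfp with the accession as filed and its product quenches rhodamine fluorescence; potency is read from the fitted curve at half-maximal effect; 0% = enzyme reaction without inhibitor and -100% = no enzyme wells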
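Step 1, compound plus 15 nM Sfp-PPTase, 15 min, room temperature. Step 2, add rhodamine-CoA (5 uM) and BHQ-2-YbbR (12.5 uM). Step 3, read 525/598 nm fluorescence at 0 and 30 min.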
PLK1 PBD inh: PLK1 (human) polo-box domain binding inhibition | P53350 | Plk1 PBD binding of FITC phosphopeptide, fluorescence polarization | Potency, µM, for inactives: max response, negative = inhibition, actives largely listed as inhibitors | hit rate 2.8% among 360,000; also: potency is read from the fitted curve at half-maximal effect; series mostly up to about 57 µM; nearly all actives have a fitted effect of over 65% in size
Target sequence (P53350 whole entry, looked up, the tested form may be a part): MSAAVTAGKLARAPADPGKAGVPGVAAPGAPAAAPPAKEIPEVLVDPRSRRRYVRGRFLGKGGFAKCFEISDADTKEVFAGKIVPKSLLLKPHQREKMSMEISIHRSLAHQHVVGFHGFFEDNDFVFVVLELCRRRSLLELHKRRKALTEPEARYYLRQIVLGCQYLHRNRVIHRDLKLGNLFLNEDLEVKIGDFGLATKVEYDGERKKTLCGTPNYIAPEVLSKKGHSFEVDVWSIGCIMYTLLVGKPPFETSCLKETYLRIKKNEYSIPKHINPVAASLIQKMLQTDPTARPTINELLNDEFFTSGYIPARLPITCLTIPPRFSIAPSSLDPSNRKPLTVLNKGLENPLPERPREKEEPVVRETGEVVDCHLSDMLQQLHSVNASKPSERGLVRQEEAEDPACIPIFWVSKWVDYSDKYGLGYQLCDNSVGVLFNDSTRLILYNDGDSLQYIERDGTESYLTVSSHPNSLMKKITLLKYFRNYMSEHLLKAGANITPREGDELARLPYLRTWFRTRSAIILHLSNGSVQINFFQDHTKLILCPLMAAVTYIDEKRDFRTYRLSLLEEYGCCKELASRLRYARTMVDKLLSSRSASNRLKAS
CCT chaperon mod: cytosolic chaperonin activity modulation; purified chaperonin ATPase assay, HTRF ADP detection, 30 min; activity change, % (concentration not given with the values), hits read low; hit rate 0.3% among 360,000; AID 651819; in the data active = activity change below about -30%
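Nucleotide hydrolysis assay: TRiC at 20–40 nM final (set by batch activity) with 10 uM ATP, 30 min at 37 °C, in presence of 76 uM compound. Detection by competitive ADP HTRF, 30 min ambient.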
VDR inhibitor: inhibitors of human vitamin D receptor. VDR-SRC2-3 peptide fluorescence polarization, 2 h. AID 504847. Potency, µM, for the others: max response, negative = inhibition, hits mostly inhibitors. P11473. hit rate 0.93% among 400,000; also: potency is read from the fitted curve at half-maximal effect
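VDR–SRC2-3 interaction, FP format. Cmpds 23 nl via pintool, brief spin, 2 h ambient incubation.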
G9a inh: inhibitors of human histone lysine methyltransferase G9a; Q96KQ7; Potency, µM (doses to about 102 µM), for inactives: at the top dose activity, negative = inhibition, hits mostly inhibitors; AID 504332; G9a H3K9 monomethylation, AlphaScreen, 2 h; hit rate 8.8% among 350,000; also: potency is read from the fitted curve at half-maximal effect; nearly all actives have a fitted effect of over 75% in size
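Methyltransferase reactions run at room temperature for 2 h (20 nM enzyme, 500 nM biotin-H3K9 peptide, 20 uM SAM) after a 15 min compound preincubation; product detected by AlphaScreen beads and anti-H3K9me1 antibody.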
Mm-Cpn inhibitor: blocks the Methanococcus maripaludis chaperonin Mm-Cpn; hit rate 0.031% among 330,000; AID 504842; purified Mm-Cpn ATPase, ADP Transcreener TR-FRET; Potency, µM (doses to about 76.9 µM), inactives show at the highest dose activity, negative = inhibition, most hits filed as inhibitors; also: potency is read from the fitted curve at half-maximal effect; nearly all actives have a fitted effect of over 80% in size
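Reaction buffer contained 30 mM Tris pH 7.4, 100 mM KCl, 5 mM MgCl2 and 1 mM DTT. Mm-CPN (25 nM final) hydrolysed 10 uM ATP over 30 min at 37°C; ADP was read by HTRF.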
* hit, by the source's call; u = inconclusive; x = not tested or not shown; [ ] = dose if it differs, or a comment. The list is not random: actives were taken first. Their share in the collection is about 10%. Unless noted, calls follow the shape of the dose curve; as a rule, active = well fitted curve in the direction sought with a large enough effect; inconclusive = small, poorly fitted or top-dose-only effect, or another doubt; inactive = no such curve, though single readings can be large; an effect the other way counts as inactive or inconclusive. Unless noted, % is scaled to controls: 0 for no effect and ±100 for the full control effect.

SMILES	Sfp inh	PLK1 PBD inh	CCT chaperon mod	VDR inhibitor	G9a inh	Mm-Cpn inhibitor
COc1ccccc1/C=C/C=N\N1CCN(Cc2ccccc2Cl)CC1	22.4µM*	0.8%	0.3	7.5%	14.1µM*	0.8%
COC(=O)CCC(=O)OC1(C)C(=O)C=C2C=C(c3ccsc3)OC=C2C1=O (configuration not stated)	11.2%	u	-4.1	-18.7%	x	x
O=C(C[n+]1cc(-c2ccccc2)n2c1CCCCC2)c1ccc(Br)cc1	12.2%	-7.5%	-7.0	-14.8%	50.1µM*	2.6%
Cc1cc(C)cc(C(=O)NC(CC(N)=O)c2ccc(N3CCN(c4ccccn4)CC3)c([N+](=O)[O-])c2)c1 (configuration not stated)	9.6%	1.8%	-0.3	-2.2%	79.4µM*	0.4%
COc1ccc(N2CC(NC(=O)C3CC3)CC2=O)cc1 (configuration not stated)	x	x	x	-0.1%	-8.4%[59 µM]	x
Clc1ccccc1CN1CCN(/N=C/c2ccncc2)CC1	1.4%	-2.9%	-1.5	-0.2%	44.7µM*	-0.8%
CCOC(=O)C1(CCOc2ccccc2)CCN(Cc2cc(OC)c(O)c(OC)c2)CC1	5.1%	u	0.2	-16.1%	79.4µM*	-3.1%
COc1ccc(OC)c(C(=O)NC(CC(N)=O)c2ccc(N3CCN(c4ccccn4)CC3)c([N+](=O)[O-])c2)c1 (configuration not stated)	5.4%	1.9%	0.0	3.6%	79.4µM*	1.5%
O=C(CC1C(=O)NCCN1Cc1cccc(C(F)(F)F)c1)NCCCOc1cccnc1 (configuration not stated)	2.0%	-0.3%	-1.8	4.0%	u	0.6%
O=C(NC(=S)NCc1ccc(F)cc1)c1ccccc1	u	-2.7%	0.9	-4.3%	50.1µM*	1.5%
CN(C(=O)COC(=O)c1cccnc1Nc1ccccc1F)C1CCS(=O)(=O)C1 (configuration not stated)	7.3%	-13.4%	2.1	10.8%	-39.3%[59 µM]	0.4%
Cc1ccc(-c2nc(SC(C)C(=O)c3c(N)n(C)c(=O)n(C)c3=O)n[nH]2)cc1 (configuration not stated)	x	-0.3%	1.4	9.8%	44.7µM*	0.5%
COc1ccc2[nH]c3c(c2c1)[C@@H]1CCN2C(=O)CCC[C@H](C3)[C@H]12	2.2%	-5.7%	0.0	-4.1%	31.6µM*	-5.0%
Cc1cc(C)c2cc(CN(CCO)Cc3nnnn3Cc3ccc(F)cc3)c(=O)[nH]c2c1	3.6%	-2.9%	-1.9	-25.4%	-41.9%[12.7 µM]	0.1%
Cc1ccc(CNC(=O)C2CCN(S(=O)(=O)c3ccc(F)cc3)CC2)cc1	x	x	x	-29.8%	11.5%[59 µM]	x
c1ccc(OCc2nnc3sc(C4COc5ccccc5O4)nn23)cc1 (configuration not stated)	25.1µM*	23.8µM*	0.1	70.8µM*	7.94µM*	0.5%
N#Cc1ccccc1-c1ccc2ncnc(N3CCNCC3)c2c1	8.5%	x	x	2.4%	x	x
CCOC(=O)c1c(NC(=O)c2ccc(C)c(C)c2)sc2c1CCCCC2	x	x	x	-12.5%	16.2%[59 µM]	x
CCCc1cc(=O)[nH]c(Nc2cc(Cl)cc(Cl)c2)n1	x	x	x	4.1%	-7.7%[59 µM]	x
COc1ccc(N(Cc2cc(=O)[nH]c3ccccc23)C(=O)c2ccco2)cc1	56.2µM*	-13.3%	-1.2	6.0%	50.1µM*	1.2%
CCC(c1nnnn1Cc1ccc(OC)cc1)N1CCN(c2ccc(OC)cc2)CC1 (configuration not stated)	u	-3.0%	-1.0	0.1%	x	1.3%
Cc1cc(=O)c2cc3nc(-c4cccnc4)oc3c(Br)c2o1	-3.8%	x	x	x	39.8µM*	-14.7%
COc1ccc(Nc2c(-c3ccco3)nc3cccc(C)n23)cc1	-5.8%	-5.3%	-0.7	-0.2%	25.1µM*	-3.8%
Cc1c(Cl)cccc1NC(=O)N1CCC(CN2CCOCC2)CC1	x	x	x	18.7%	-2.9%[59 µM]	x
O=C(c1cn(CCOc2ccc(Cl)cc2)c2ccccc12)C1CCCCC1	x	x	x	-3.4%	34.7%[59 µM]	x
SMILES	Sfp inh	PLK1 PBD inh	CCT chaperon mod	VDR inhibitor	G9a inh	Mm-Cpn inhibitor
Cc1ccc2cc(/C=C(\C#N)C(N)=O)c(N3CCCCC3)nc2c1	-3.3%	23.8%	-1.2	6.1%	23.5%[59 µM]	-10.1%
O=C(NCc1ccco1)c1cnccn1	39.8µM*	-13.5%	-1.7	-9.4%	30.8%[59 µM]	-4.5%
O=S(=O)(NCC(c1ccco1)N1CCN(c2ccccc2F)CC1)c1ccccc1 (configuration not stated)	12.9%	-7.5%	-3.0	-2.4%	0.7%[59 µM]	0.5%
O=C1CC[C@H](C(=O)N[C@@H]2C[C@H]2c2ccccc2)N1	6.0%	x	x	1.7%	0.0%[12.7 µM]	x
CC(C)Oc1ccc(OCCNC2CCCC2)cc1	50.1µM*	-5.9%	-6.3	-7.5%	u	-2.6%
CCCc1cc(C(N)=O)c(NC(=O)c2ccco2)s1	u	26.7µM*	-2.6	-6.5%	u	-11.2%
CC(=O)c1ccc(NC(=O)Cn2nc(C(F)(F)F)c3c2CCC3)cc1	x	x	x	-12.4%	-3.5%[59 µM]	x
S=c1[nH]nc(-c2cc(-c3ccccc3)n[nH]2)n1/N=C/c1ccccc1	-10.8%	-21.1%	1.0	-15.9%	-127.0%[59 µM]	1.6%
CC(C)CCOP(=O)(c1ccc(N(C)C)cc1)C(O)c1ccccn1 (configuration not stated)	-2.3%	-14.6%	-3.0	-7.7%	-7.1%	-0.9%
